Measurements from PubChem BioAssay (NCATS).
Results filed as inconclusive are left out. Unmarked numbers belong to inactive results. Active and inactive are the calls of the source. The call rests on the fitted dose curve; in most records, active means well fitted inhibition curve with a large enough effect; inconclusive means small, poorly fitted or top-dose-only effect; inactive means flat fitted curve, though single readings scatter.

Assays:
Experiment in all cases: Cytotoxic Profiling of Annotated Libraries Using Quantitative High-Throughput Screening (AID 1296008); further: nearly all actives have a fitted effect of over 60% in size
Settings in all cases: Five cell lines viability, CellTiter-Glo ATP luminescence, 48-72 h; max response: hits give low values
CRL-7250 = system: CRL-7250
Procedure, shortened: (§1)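 Cytotoxicity was measured as CellTiter-Glo ATP luminescence, read after 10 min at room temperature. Compound treatment of the cells lasted 48 or 72 hr at 37 degrees Celsius in a qHTS format.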

HEK293 = system: HEK293
Procedure, shortened: as §1

HaCat = system: HaCat
Procedure, shortened: as §1
On the % scale 0 is the no-effect control and ±100 the full control effect; potency means the concentration at half of the fitted maximal effect.

COC1=CC(=O)O[C@@H](CCc2ccccc2)C1
outcome (CRL-7250): inactive | max response (HEK293): 0.422% | max response (HaCat): 3.86%

CCN1C[C@]2(COC(=O)c3ccccc3N3C(=O)C[C@H](C)C3=O)CC[C@H](OC)[C@@]34[C@@H]5C[C@H]6[C@H](OC)[C@@H]5[C@](O)(C[C@@H]6OC)[C@](O)([C@@H](OC)[C@H]23)[C@@H]14
max response (CRL-7250): -0.686% | max response (HEK293): 2.21% | max response (HaCat): -1.58%

CC1C/C=C/C(O)C(O)CC/C=C/c2cc(O)cc(O)c2C(=O)O1 (centres undefined)
outcome (CRL-7250): inactive | outcome (HEK293): inactive | max response (HaCat): -2.35%

COC1CC(OC2CCC3(C)C(CCC4C3CCC3(C)C(C5=CC(=O)OC5)C(OC(C)=O)CC43O)C2)OC(C)C1OC1OC(CO)C(O)C(O)C1O (centres undefined)
Potency (CRL-7250): 0.544 µM (active) | Potency (HEK293): 1.22 µM (active) | Potency (HaCat): 2.43 µM (active)

CCCCCOc1cc2c(cc1-c1cc(/C=C/C(=O)O)ccc1O)C(C)(C)CCC2(C)C
max response (CRL-7250): -2.58% | outcome (HEK293): inactive | outcome (HaCat): inactive

CC(=O)O[C@H]1C[C@@H](OC(C)=O)C(C)(C)C2C[C@@H](O)[C@]3(C)C(CC[C@@]4(C)[C@H](C5=CC(=O)OC5O)C[C@H]5O[C@]543)[C@]21C (some centres undefined)
max response (CRL-7250): 2.14% | outcome (HEK293): inactive | max response (HaCat): -10.3%

CN(C)CCc1c[nH]c2ccc(CN3CCN(C)S3(=O)=O)cc12
max response (CRL-7250): 3.29% | max response (HEK293): -0.516% | outcome (HaCat): inactive

C/C=C(\C)C(=O)OC1CC2C(C)(C)OC(=O)CC(OC(C)=O)C2(C)C2CC(OC(=O)C(C)C)C3(C)C(c4ccoc4)CC4OC43C12C (centres undefined)
outcome (CRL-7250): inactive | max response (HEK293): -0.997% | outcome (HaCat): inactive
